In PubChem BioAssay (Tox21):
Records with an inconclusive call do not appear. A call without a number means that no potency is given here. The source made the active and inactive calls. Calls come from the whole dose curve; as a rule, active = well fitted cell-killing curve with a large enough effect in the repeat runs; inconclusive = weak or mixed curves, or effect the other way; inactive = no such curve, though single readings can be large or run the other way.

Assay: qHTS assay to identify small molecule agonists of the RXR signaling pathway - cell viability counter screen (AID 1159529); note: nearly all actives have a fitted effect of over 50% in size
Settings: RXR-alpha-bla HEK293T viability, CellTiter-Glo, 16 h; series mostly up to 76.8 µM
Description: National Center for Advancing Translational Sciences [NCATS]
NIH Chemical Genomics Center [NCGC]
U.S. Environmental Protection Agency [EPA]
National Institutes of Environmental Health Sciences [NIEHS]
National Toxicology Program [NTP]
U.S. Food and Drug Administration [FDA]
The Retinoid X receptor (RXR), a nuclear hormone receptor expressed in liver, spleen, placenta, epidermis, central nervous system. These receptors are able to form homo and heterodimers with other nuclear receptors and due to this heterodimerizing ability, RXR functions as master regulators producing diverse physiological effects. Three subtypes of RXR exist; alpha, beta and gamma. Retinoid X receptor alpha (RXR-alpha) has potential roles in metabolic signaling pathways, skin alopecia, dermal cysts, cardiac development, insulin sensitization etc. Therefore screening environmental chemicals on RXR-alpha signaling can be used for the studies focused on such therapeutic applications. For quantification of RXR-alpha ligands signaling, GeneBLAzer RXR alpha-UAS-bla HEK 293T (Life Technologies, Carlsbad, CA) cells containing a beta-lactamase reporter-gene under control of Retinoid X receptor-alpha response element were used to screen Tox21 10K library. The cytotoxicity of the Tox21 compound library against the RXR-alpha HEK 293T cell line was tested in parallel by measuring cell viability using CellTiter-Glo assay (Promega Corporation, Madison, WI) in the same wells.
Tox21 Assay Protocol Summary:
RXR-alpha HEK 293T cells were dispensed at 2,000 cells/6 uL of assay medium containing 2% charcoal-stripped FBS using a Multidrop Combi (ThermoFisher Scientific, Waltham, MA) dispenser. The assay was performed in black wall/clear-bottom 1536-well plates (Greiner Bio-One North America Inc. Monroe, NC). Tetraoctyl ammonium bromide was used as a positive control in the cytotoxicity screen. After the assay plates were incubated at 37 C and 5% CO2 for 5 hr, 23 nL of compounds dissolved in DMSO, positive control or DMSO only were transferred to the assay plate by a Pintool station (Kalypsys, San Diego, CA). The assay plates were incubated at 37 C and 5% CO2 for 16 hr. One uL of LiveBLAzer B/G FRET substrate (Life Technologies) was added using a Flying Reagent Dispenser (FRD) (Aurora Discovery, San Diego, CA) and the plates were incubated at room temperature for 2 hr. Fluorescence intensity (405 nm excitation, 460/530 nm emission) was measured using an Envision plate reader (PerkinElmer, Shelton, CT). For cytotoxicity, 4 uL/well of CellTiter-Glo reagent was added into the assay plates using an FRD. After 30 min incubation at room temperature, the luminescence intensity was measured using a ViewLux plate reader (PerkinElmer).

Question: Which Potency does the source give for `Clc1ccc(Cl)c(Cl)c1` here?
Answer: Its Potency is “inactive”.

Question: For `CCCCCCCCP(=O)(O)O`, which Potency is on record?
Answer: Its Potency is “inactive”.

Question: For `CCCCOC(=O)CCC(=O)OCCCC`, which Potency is on record?
Answer: The Potency was “inactive”.

Question: Which Potency does the source give for `CCC(C)(C)O` here?
Answer: Its Potency is “inactive”.

Question: With `CC(C)(C)N(NC(=O)c1ccc(Cl)cc1)C(=O)c1ccccc1` as the compound, how does the Potency read?
Answer: Its Potency is “inactive”.

Question: With `OC[P+](CO)(CO)CO` as the compound, how does the Potency read?
Answer: Its Potency is “inactive”.

Question: Which Potency does the source give for `COc1ccccc1N1CCNCC1` here?
Answer: Its Potency is “inactive”.

Question: Which Potency does the source give for `C1CS1` here?
Answer: The Potency was “inactive”.

Question: With `CCOC(=O)c1cncn1C(C)c1ccccc1` (stereo not given) as the compound, how does the Potency read?
Answer: The Potency was “inactive”.

Question: For `C#C[C@]1(O)CC[C@H]2[C@@H]3CCC4=CC(=O)CCC4=C3C=C[C@@]21CC`, which Potency is on record?
Answer: The Potency was “inactive”.

Question: For `COc1cc(C[C@@H](C)N)c(OC)cc1Br`, which Potency is on record?
Answer: Its Potency is “inactive”.

Question: For `CN(C)C(=O)Nc1cccc(OC(=O)NC(C)(C)C)c1`, which Potency is on record?
Answer: The Potency was “inactive”.

Question: For `CC(C)CCON=O`, which Potency is on record?
Answer: Its Potency is “inactive”.

Question: Which Potency does the source give for `C[N+](C)(C)CCOC(=O)C(O)(c1ccccc1)c1ccccc1` here?
Answer: Its Potency is “inactive”.

Question: Which Potency does the source give for `c1ccc2c(c1)sc1ccccc12` here?
Answer: The Potency was “inactive”.

Question: Which Potency does the source give for `C[Si](Cn1cncn1)(c1ccc(F)cc1)c1ccc(F)cc1` here?
Answer: The Potency was “inactive”.

Question: Which Potency does the source give for `CCCC[N+](CCCC)(CCCC)CCCC` here?
Answer: Its Potency is “inactive”.

Question: With `OCCSSCCO` as the compound, how does the Potency read?
Answer: Its Potency is “inactive”.

Question: Which Potency does the source give for `O=C(O)c1cc(Cl)ccc1Cl` here?
Answer: Its Potency is “inactive”.

Question: With `C=CC(=O)OCC` as the compound, how does the Potency read?
Answer: The Potency was “inactive”.

Question: With `Nc1cccc2ccccc12` as the compound, how does the Potency read?
Answer: The Potency was “inactive”.

Question: Which Potency does the source give for `O=C1NC(=O)C(=O)C(=O)N1` here?
Answer: Its Potency is “inactive”.

Question: For `CCOc1cccc(C2(N3CCN(c4ccccc4)CC3)CCC(C)CC2)c1` (stereo not given), which Potency is on record?
Answer: Its Potency is “inactive”.

Question: With `Cc1cccc(C)c1NC1=NCCCS1` as the compound, how does the Potency read?
Answer: The Potency was “inactive”.

Question: With `CCc1ccccc1N` as the compound, how does the Potency read?
Answer: The Potency was “inactive”.

Question: With `OCC1CO1` (stereo not given) as the compound, how does the Potency read?
Answer: Its Potency is “inactive”.

Question: Which Potency does the source give for `CCSCc1ccccc1OC(=O)NC` here?
Answer: The Potency was “inactive”.

Question: With `C=CCOC(=O)C(C)(C)OC(=O)c1cc(-n2c(=O)cc(C(F)(F)F)n(C)c2=O)ccc1Cl` as the compound, how does the Potency read?
Answer: The Potency was “inactive”.

Question: For `CN(C1CCCCC1)C1CCCCC1`, which Potency is on record?
Answer: Its Potency is “inactive”.

Question: With `CCOP(=S)(S)OCC` as the compound, how does the Potency read?
Answer: The Potency was “inactive”.

Question: Which Potency does the source give for `Nc1ccc2c(c1)Cc1ccccc1-2` here?
Answer: Its Potency is “inactive”.

Question: With `CCCC[P+](CC)(CCCC)CCCC` (tested in a mixture with another compound) as the compound, how does the Potency read?
Answer: Its Potency is “inactive”.

Question: With `O=C(Cc1ccccc1)OCCc1ccccc1` as the compound, how does the Potency read?
Answer: The Potency was “inactive”.

Question: Which Potency does the source give for `C=CCN1C[C@H](C)N([C@H](c2ccc(C(=O)N(CC)CC)cc2)c2cccc(OC)c2)C[C@H]1C` here?
Answer: Its Potency is “inactive”.

Question: For `C=CC(=O)NC(C)(C)CC(C)=O`, which Potency is on record?
Answer: Its Potency is “inactive”.

Question: Which Potency does the source give for `CC(Cc1ccccc1)NCc1ccccc1Cl` (stereo not given) here?
Answer: The Potency was “inactive”.

Question: For `Cc1ccccc1`, which Potency is on record?
Answer: The Potency was “inactive”.

Question: Which Potency does the source give for `OCCCl` here?
Answer: Its Potency is “inactive”.

Question: Which Potency does the source give for `CN(C)N` here?
Answer: The Potency was “inactive”.

Question: Which Potency does the source give for `CC(CC(C(N)=O)(c1ccccc1)c1ccccc1)N(C)C` (stereo not given) here?
Answer: Its Potency is “inactive”.
